The text below walks through data of PubChem BioAssay.

The source made the active and inactive calls.

Experiment [1] relates to PRMT1 (protein arginine N-methyltransferase 1). Kind of experiment: small molecules binding arginine methyltransferase PRMT1 – biochemical, small-molecule microarray, 635 nm fluorescence, primary screen (AID 1088).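 Note: binding of Prmt1 protein to compounds spotted on small-molecule microarray slides.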 The conditions noted are these: higher = more signal.
The nature of experiment [2]: growth effects on S. cerevisiae YJM789 – YJM789 clinical isolate, OD600, 24 h, basal, primary screen (AID 1089).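 Note: growth of clinical yeast isolate S. cerevisiae YJM 789 seeded 1000 cells per well; test concentration not given here.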 As to conditions: higher = more signal, called active from +8 up or from −8 down.
Experiment [3] is described as follows: S. pombe growth modifiers, basal conditions – strain 972, OD600, 24 h, no modulator, primary screen (AID 1090).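 Note: basal condition with compound alone and no growth modifier present; test concentration not given here.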 The conditions noted are these: S. pombe 972 growth, higher = more signal, called active from +8 up or from −8 down.
Experiment [4] is described as follows: budding yeast growth modifiers under rapamycin – strain BY4716, OD600, 96 h, primary screen (AID 1091). Note: test concentration not given here. As to conditions: S. cerevisiae BY4716 + rapamycin, higher = more signal, called active from +8 up or from −8 down.
Experiment [5] deals with Torsin-1A-interacting protein 2 (Homo sapiens) (UniProt Q8NFQ8). Kind of experiment: small molecules binding lysate-expressed LULL1 – cell lysate, human LULL1 lysate, 635/667 nm fluorescence, primary screen (AID 1092).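 Note: probe is lysate of COS7 cells overexpressing human LULL1; score merges per-feature 667 nm fluorescence with signal-to-noise.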 As to conditions: small-molecule microarray, hLULL1 lysate binding, 635 nm fluorescence; higher = more signal.
Torsin-1A-interacting protein 2 (Homo sapiens), sequence (Q8NFQ8 whole entry, looked up): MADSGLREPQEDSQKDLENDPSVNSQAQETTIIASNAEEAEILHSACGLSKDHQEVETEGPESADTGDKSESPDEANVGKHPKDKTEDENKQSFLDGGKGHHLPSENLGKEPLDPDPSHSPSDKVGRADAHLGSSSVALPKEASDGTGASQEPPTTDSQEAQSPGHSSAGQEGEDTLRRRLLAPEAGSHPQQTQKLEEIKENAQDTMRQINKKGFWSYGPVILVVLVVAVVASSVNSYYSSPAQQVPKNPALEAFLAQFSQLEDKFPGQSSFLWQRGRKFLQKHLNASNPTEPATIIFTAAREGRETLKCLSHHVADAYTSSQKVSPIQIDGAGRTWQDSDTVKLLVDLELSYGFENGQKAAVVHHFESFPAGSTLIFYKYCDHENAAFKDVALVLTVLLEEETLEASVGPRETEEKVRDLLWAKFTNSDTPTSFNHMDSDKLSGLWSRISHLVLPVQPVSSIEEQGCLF
Experiment [6] is described as follows: optical density change of DRC41 E. coli – strain DRC41, OD650, 24 h, E. coli filamentation project, primary screen (AID 1093).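 Note: MC1000 strain lacking acrAB efflux and sulA so SOS filamentation is blocked; test concentration not given here.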 As to conditions: E. coli DRC41 growth, higher = more signal, called active from +8 up or from −8 down.
Experiment [7] in a line: probe aLefty2 binding to arrayed compounds – biochemical, biotinylated probe, 635/667 nm fluorescence, primary screen (AID 1094).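 Note: score merges spot fluorescence near 667 nm with spot signal-to-noise ratio.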 As to conditions: small-molecule microarray, higher = more signal.
Experiment [8] has as its system Noggin (protein binding on small-molecule microarray). Briefly: small molecules binding Noggin protein – biochemical, 635/667 nm fluorescence, primary screen (AID 1095).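 Note: score merges 667 nm feature fluorescence with signal to noise over triplicate slides.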 The conditions noted are these: 635 nm fluorescence, higher = more signal.
For experiment [9], the target named is Neurogenic locus notch homolog protein 3 (Homo sapiens) (UniProt Q9UM47). Kind of experiment: small molecules binding NOTCH3 protein – biochemical, 635/667 nm fluorescence, primary screen (AID 1096). As to conditions: small-molecule microarray, 635 nm fluorescence, higher = more signal.
Neurogenic locus notch homolog protein 3 (Homo sapiens), sequence (Q9UM47 whole entry, looked up): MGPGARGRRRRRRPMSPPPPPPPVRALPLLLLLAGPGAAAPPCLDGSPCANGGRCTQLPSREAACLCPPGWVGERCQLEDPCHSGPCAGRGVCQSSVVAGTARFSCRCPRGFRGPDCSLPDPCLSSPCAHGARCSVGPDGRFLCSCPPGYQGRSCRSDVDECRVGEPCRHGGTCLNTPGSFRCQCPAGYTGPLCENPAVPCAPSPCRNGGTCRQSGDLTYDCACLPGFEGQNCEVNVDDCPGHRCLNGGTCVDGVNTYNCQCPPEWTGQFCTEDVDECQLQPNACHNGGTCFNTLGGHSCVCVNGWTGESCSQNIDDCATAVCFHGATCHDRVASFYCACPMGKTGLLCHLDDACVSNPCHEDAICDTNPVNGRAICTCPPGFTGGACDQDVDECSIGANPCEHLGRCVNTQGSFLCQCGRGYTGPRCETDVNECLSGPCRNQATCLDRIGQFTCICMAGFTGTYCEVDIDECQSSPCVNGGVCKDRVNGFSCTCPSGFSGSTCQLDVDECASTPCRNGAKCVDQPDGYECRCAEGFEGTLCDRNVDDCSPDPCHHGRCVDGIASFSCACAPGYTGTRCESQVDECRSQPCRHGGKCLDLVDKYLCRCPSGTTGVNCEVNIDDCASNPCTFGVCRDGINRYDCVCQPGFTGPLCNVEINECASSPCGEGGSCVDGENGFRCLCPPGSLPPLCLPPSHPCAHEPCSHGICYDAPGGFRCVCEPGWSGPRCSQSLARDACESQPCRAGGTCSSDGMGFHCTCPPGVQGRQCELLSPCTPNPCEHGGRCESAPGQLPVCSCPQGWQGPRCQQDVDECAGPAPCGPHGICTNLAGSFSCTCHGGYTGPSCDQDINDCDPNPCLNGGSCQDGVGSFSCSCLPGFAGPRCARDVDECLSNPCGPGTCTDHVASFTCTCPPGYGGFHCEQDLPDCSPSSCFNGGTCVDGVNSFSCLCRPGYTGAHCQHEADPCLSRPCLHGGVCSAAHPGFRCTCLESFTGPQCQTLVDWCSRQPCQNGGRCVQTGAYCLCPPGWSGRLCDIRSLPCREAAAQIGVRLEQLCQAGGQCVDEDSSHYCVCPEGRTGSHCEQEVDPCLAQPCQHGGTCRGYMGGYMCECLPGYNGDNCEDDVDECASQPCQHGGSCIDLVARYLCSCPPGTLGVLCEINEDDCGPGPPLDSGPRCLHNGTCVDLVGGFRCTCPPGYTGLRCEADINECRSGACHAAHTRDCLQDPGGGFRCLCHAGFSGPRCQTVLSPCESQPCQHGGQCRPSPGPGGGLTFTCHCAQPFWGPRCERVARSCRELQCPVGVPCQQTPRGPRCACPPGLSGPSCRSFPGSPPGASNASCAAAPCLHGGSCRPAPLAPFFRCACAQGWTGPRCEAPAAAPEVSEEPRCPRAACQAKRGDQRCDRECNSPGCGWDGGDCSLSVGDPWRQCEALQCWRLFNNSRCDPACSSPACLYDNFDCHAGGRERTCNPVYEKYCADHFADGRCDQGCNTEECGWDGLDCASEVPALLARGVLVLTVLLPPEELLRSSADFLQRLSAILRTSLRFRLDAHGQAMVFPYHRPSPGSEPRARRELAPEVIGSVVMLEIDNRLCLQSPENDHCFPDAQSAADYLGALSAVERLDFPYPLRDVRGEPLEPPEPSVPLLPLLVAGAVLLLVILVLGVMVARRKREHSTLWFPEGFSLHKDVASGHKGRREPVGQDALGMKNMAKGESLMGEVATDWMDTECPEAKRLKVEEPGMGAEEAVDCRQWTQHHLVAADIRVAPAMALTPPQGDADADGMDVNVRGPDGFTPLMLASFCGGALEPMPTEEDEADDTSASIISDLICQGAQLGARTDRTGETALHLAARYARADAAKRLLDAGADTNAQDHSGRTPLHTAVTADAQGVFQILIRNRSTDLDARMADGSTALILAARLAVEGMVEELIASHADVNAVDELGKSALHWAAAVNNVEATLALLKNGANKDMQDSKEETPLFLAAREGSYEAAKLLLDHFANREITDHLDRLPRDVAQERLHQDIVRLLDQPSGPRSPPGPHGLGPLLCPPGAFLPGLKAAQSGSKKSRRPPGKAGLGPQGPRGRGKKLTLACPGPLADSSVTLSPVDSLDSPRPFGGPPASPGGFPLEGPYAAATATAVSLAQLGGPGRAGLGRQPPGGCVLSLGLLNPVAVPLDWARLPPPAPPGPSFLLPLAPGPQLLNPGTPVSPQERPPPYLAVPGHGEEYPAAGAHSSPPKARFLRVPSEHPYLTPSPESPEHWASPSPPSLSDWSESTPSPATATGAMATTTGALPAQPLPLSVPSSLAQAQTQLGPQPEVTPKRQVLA
Experiment [10] can be described thus: probe aEGFR binding to arrayed compounds – biochemical, biotinylated probe, 635/667 nm fluorescence, primary screen (AID 1097).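 Note: probe is a biotinylated anti-EGFR antibody binding compounds printed on slides; score combines fluorescence near 667 nm and signal to noise of each spot.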 As to conditions: small-molecule microarray, higher = more signal.
For experiment [11], the system named is Plasmodium falciparum Sir2 (PF13_0152, Sir2A). Briefly: Plasmodium falciparum Sir2A binding compounds – biochemical, small-molecule microarray, 635 nm fluorescence, primary screen (AID 1098).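 Note: score merges spot fluorescence intensity with its signal-to-noise ratio.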 As to conditions: fluorescence 635 nm, higher = more signal.
A short description of experiment [12]: probe aDKK1 binding to arrayed compounds – biochemical, biotinylated probe, 635/667 nm fluorescence, primary screen (AID 1099).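 Note: score merges 667nm spot fluorescence with signal to noise across triplicate slides; reference of the scale not given here.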 As to conditions: small-molecule microarray, higher = more signal.
A short description of experiment [13]: probe aCHRDL2 binding to arrayed compounds – biochemical, biotinylated probe, 635/667 nm fluorescence, primary screen (AID 1100). The conditions noted are these: small-molecule microarray, higher = more signal.
Experiment [14] in a line: change in splice reporter luminescence, either direction, cell-based, HEK293, spliceosome inhibition project, primary screen (AID 1101).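 Note: HEK293 cells carrying a splicing-competent luciferase reporter gene; test concentration not given here.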 The conditions noted are these: HEK293 splicing luciferase reporter, 24 h, higher = more signal, called active from +8 up or from −8 down.
The target in experiment [15] is Fibroblast growth factor 10 (Homo sapiens) (UniProt O15520). Briefly: compounds binding fibroblast growth factor 10 – biochemical, small-molecule microarray, 635 nm fluorescence, primary screen (AID 1102). The conditions noted are these: FGF10 binding, fluorescence 635 nm, higher = more signal.
Fibroblast growth factor 10 (Homo sapiens), sequence (O15520 whole entry, looked up): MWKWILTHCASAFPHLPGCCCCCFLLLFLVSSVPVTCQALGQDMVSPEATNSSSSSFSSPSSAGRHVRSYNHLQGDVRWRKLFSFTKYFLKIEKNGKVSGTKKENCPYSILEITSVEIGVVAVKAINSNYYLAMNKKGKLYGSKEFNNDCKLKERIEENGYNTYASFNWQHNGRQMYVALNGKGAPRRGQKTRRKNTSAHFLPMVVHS
Experiment [16] relates to glycogen synthase kinase-3 (GSK3A per assay name; protocol says GSK3B). Kind of experiment: compounds binding glycogen synthase kinase-3 – biochemical, small-molecule microarray, 635 nm fluorescence, GSK3A, primary screen (AID 1103). Note: the record names both GSK3A and GSK3B. The conditions noted are these: fluorescence 635 nm, higher = more signal.
For experiment [17], the target named is Epidermal growth factor receptor (Homo sapiens) (UniProt P00533). Kind of experiment: compounds binding epidermal growth factor receptor – biochemical, small-molecule microarray, 635 nm fluorescence, primary screen (AID 1104).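 Note: score merges 667 nm emission intensity with spot signal to noise over triplicate slides.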 As to conditions: EGFR binding, higher = more signal.
Epidermal growth factor receptor (Homo sapiens), sequence (P00533 whole entry, looked up): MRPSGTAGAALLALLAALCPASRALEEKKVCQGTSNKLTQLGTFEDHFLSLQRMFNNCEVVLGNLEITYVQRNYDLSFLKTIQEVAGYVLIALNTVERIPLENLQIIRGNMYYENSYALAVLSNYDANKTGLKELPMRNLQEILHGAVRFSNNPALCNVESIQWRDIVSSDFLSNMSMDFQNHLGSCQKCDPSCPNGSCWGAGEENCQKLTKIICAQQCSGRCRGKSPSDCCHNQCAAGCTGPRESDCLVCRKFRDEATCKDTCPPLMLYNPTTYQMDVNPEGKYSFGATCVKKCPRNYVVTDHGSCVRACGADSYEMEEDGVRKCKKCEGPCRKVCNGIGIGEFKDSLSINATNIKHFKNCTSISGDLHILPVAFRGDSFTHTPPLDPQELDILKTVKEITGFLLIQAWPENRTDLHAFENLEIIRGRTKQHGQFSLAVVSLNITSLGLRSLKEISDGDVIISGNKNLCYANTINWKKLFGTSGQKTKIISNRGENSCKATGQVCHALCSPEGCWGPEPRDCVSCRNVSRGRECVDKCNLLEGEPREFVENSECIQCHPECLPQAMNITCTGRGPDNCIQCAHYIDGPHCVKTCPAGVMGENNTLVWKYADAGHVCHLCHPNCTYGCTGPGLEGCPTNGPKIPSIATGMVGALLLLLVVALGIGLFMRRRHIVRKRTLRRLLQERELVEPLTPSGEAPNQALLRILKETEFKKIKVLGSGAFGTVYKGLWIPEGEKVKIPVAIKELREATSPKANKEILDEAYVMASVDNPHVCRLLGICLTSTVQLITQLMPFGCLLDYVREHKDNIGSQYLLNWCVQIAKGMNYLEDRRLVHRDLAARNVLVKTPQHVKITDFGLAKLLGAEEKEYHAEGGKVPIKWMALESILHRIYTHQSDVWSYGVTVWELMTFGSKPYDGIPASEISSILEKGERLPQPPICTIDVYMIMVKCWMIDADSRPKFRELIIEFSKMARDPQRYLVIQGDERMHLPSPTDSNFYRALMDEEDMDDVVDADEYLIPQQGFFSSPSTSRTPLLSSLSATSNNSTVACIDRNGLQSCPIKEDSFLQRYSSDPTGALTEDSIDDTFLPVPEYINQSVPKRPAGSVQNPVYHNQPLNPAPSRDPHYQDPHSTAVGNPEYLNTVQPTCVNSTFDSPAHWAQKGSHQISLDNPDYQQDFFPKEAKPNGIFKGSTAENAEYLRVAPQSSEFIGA
The target in experiment [18] is Follistatin-related protein 3 (Homo sapiens) (UniProt O95633). Kind of experiment: compounds binding follistatin-related protein 3 – biochemical, small-molecule microarray, 635 nm fluorescence, primary screen (AID 1105).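 Note: score merges emission near 667 nm and signal to noise per printed spot across three slides.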 As to conditions: FSTL3 binding, higher = more signal.
Follistatin-related protein 3 (Homo sapiens), sequence (O95633 whole entry, looked up): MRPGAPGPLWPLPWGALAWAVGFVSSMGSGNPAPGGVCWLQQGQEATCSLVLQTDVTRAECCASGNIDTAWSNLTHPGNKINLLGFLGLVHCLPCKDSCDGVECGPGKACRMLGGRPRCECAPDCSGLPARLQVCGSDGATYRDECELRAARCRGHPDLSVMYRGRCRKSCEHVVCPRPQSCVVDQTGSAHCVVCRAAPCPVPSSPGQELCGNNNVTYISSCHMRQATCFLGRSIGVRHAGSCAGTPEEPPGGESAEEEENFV
Experiment [19] addresses Dickkopf-related protein 1 (Homo sapiens) (UniProt O94907). Kind of experiment: small molecules binding DKK1 protein – biochemical, small-molecule microarray, 635 nm fluorescence scan, primary screen (AID 1106).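 Note: score merges emission near 667 nm with signal to noise over three replicate slides.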 As to conditions: higher = more signal.
For experiment [20], the system named is Inhibin beta A chain (activin A). Briefly: small molecules binding activin A – biochemical, small-molecule microarray, 635 nm fluorescence scan, primary screen (AID 1107).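 Note: mouse activin A protein probed at 4.33 µg/mL on printed slides; score merges bound-protein fluorescence near 667 nm with spot signal-to-noise.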 As to conditions: INHBA, higher = more signal.

Dickkopf-related protein 1 (Homo sapiens), sequence (O94907 whole entry, looked up): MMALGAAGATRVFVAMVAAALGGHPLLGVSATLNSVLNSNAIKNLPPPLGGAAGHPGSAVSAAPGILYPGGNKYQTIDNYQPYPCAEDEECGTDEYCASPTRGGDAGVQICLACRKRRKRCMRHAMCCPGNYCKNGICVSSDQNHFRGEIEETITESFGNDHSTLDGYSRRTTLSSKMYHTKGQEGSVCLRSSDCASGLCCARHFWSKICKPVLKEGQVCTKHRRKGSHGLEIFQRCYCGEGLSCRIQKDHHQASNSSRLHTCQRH

As for `COC(=O)[C@@H]1CC[C@H](C)[C@@H](c2ccc(C)cc2)N1C(=O)c1ccc(C=NO[C@H](C)c2cn([C@H](CO)Cc3ccccc3)nn2)cc1`, the composite z-score in experiment [1] worked out at 1.04; in experiment [5], 0.6; in experiment [7], 0.0943; in [8], 1.19; in experiment [9], 1.05; in [10], 0.119. Moreover, the composite z-score was 0.652 in experiment [11]; 0.178 in [12]; 0.115 in experiment [13]; 0.694 in experiment [15]; 0.835 in experiment [16]; 0.551 in [17]. The composite z-score is 1.05 in experiment [18], 0.81 in [19] and 0.135 in [20]. Moreover, the z-score in experiment [2] is 0.149 (inactive); in experiment [3], 0.0048 (inactive); in experiment [4], 0.619 (inactive); in [6], -0.551 (inactive); in experiment [14], -0.178 (inactive).

Take `Cc1ccc(S(=O)(=O)N[C@H]2COC(=O)CC=C[C@H](C)[C@@H](NS(=O)(=O)c3ccc(C)cc3)COC(=O)CC=C[C@@H]2C)cc1`: the composite z-score in [1] is 0.405; in experiment [5] it was 0.247; in [7] it was -0.126; in experiment [8], 0.601; in experiment [9], 0.321; in experiment [10] it was -0.068. Besides, the composite z-score in experiment [11] is -0.0784; in experiment [12], -0.217; in [13], -0.588; in experiment [15] it was 0.925; in [16] it was 0.607; in [17], 0.364. Further, the results for the composite z-score in [18], in experiment [19] and in [20] were 0.577, 0.486 and -0.136, respectively. In addition, the z-score in experiment [2] is -0.293 (inactive); in experiment [3] it was 0.518 (inactive); in experiment [4] it was 0.0667 (inactive); in experiment [6], 0.0401 (inactive); in experiment [14], 0.647 (inactive).

With `O=C1[C@H]2[C@H]3[C@H](O)[C@H](O)CC(=NOC[C@@H](O)COCc4ccco4)[C@H]3CC[C@H]2C(=O)N1C[C@@H]1CCCO1`, the composite z-score in [1] was 0.629; in experiment [5], -0.884; in experiment [7], -0.138; in [8] it was 0.759; in [9], 0.28; in experiment [10], 0.0872. Further, the composite z-score in experiment [11] is 0.717; in experiment [12], -0.369; in experiment [13], -1.4; in experiment [15], 0.725; in experiment [16] it was 1.2; in experiment [17] it was 0.947. In addition, the composite z-score was 0.95 in [18], 1.21 in experiment [19] and -0.0262 in experiment [20]. Also, the z-score in experiment [2] was -0.193 (inactive); in experiment [3], 0.236 (inactive); in experiment [4], -0.318 (inactive); in experiment [6] it was 0.0018 (inactive); in experiment [14], 0.273 (inactive).

As for `O=c1n(Cc2cc3c(cc2Cl)OCO3)c(=O)n2n1CC[C@@H]1C(=NOC[C@@H](O)COCc3ccco3)[C@H]3O[C@H]3[C@@H](O)[C@@H]12`, the composite z-score in experiment [1] was 0.101; in experiment [5] it was 0.177; in [7], -0.286; in experiment [8], 0.323; in [9], 0.667; in [10] it was -0.0976. Further, the composite z-score was 0.461 in [11]; -0.0876 in [12]; -0.454 in experiment [13]; 0.246 in experiment [15]; 0.532 in [16]; 0.349 in experiment [17]. The composite z-score in [18] turned out to be 0.596; in experiment [19] it was 0.538; in [20] it was 0.217. In addition, the z-score is 1.52 (inactive) in experiment [2]; 0.807 (inactive) in [3]; 1.24 (inactive) in [4]; 0.283 (inactive) in experiment [6]; 0.115 (inactive) in [14].

In the case of `CCN1C(=O)[C@H]2[C@H]3[C@H](O)[C@H](O)CC(=O)[C@H]3CC[C@H]2C1=O`, the composite z-score in experiment [1] is 0.288; in [5], 0.718; in experiment [7], -0.228; in experiment [8], 0.675; in experiment [9], 0.386; in experiment [10] it was -0.0989. Moreover, the composite z-score in [11] was 0.519; in experiment [12] it was -0.106; in experiment [13], -0.721; in experiment [15] it was 0.406; in experiment [16], 0.713; in [17], 0.371. Moreover, the composite z-score is 0.396 in experiment [18], 0.776 in [19] and -0.249 in experiment [20]. In addition, the z-score in [2] is -0.955 (inactive); in [3] it was -0.38 (inactive); in experiment [4], -0.18 (inactive); in [6] it was 0.759 (inactive); in experiment [14], 0.691 (inactive).
